The values that follow come from PubChem BioAssay.

For assay [1], the system named is Human papillomavirus type 1a protein E7 (residues 44-93). In words: small molecules binding HPV E7 44-93 – biochemical, small-molecule microarray, residues 44-93, 635 nm fluorescence, primary screen (AID 1108).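 Note: E7 fragment applied at 1 µg/mL in TBST for 1 h at 4 C; score combines spot fluorescence with its signal to noise ratio.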 Particulars: fluorescence 635 nm, higher = more signal.
Assay [2] is described as follows: hepatitis C replication reporter changes, two-sided – Huh7 cells, luciferase reporter, HCV replication inhibitor project, primary screen (AID 1109).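 Note: huh7 hepatoma cells harbouring a luciferase neomycin HCV replicon reporter; luciferase luminescence as measure of HCV replicon replication; test concentration not given here.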 As to conditions: Huh7 HCV replicon luciferase reporter, 48 h; higher = more signal. A general note: A reporter such as luciferase makes a cellular process visible.
Assay [3] addresses Left-right determination factor 2 (Homo sapiens) (UniProt O00292). In words: small molecules binding LEFTY2 protein – biochemical, small-molecule microarray, 635 nm fluorescence scan, primary screen (AID 1110). Particulars: higher = more signal.
The target of assay [4] is Calmodulin-1 (Homo sapiens) (UniProt P0DP23). In words: small molecules binding calmodulin-1 with EGTA – biochemical, small-molecule microarray, Cy5-labelled CALM1, profiling panel (AID 1111).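 Note: labelled calmodulin applied in Tris saline Tween buffer holding calcium plus EGTA and DTT.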 As to conditions: Cy5-CALM1 binding fluorescence, higher = more signal.
Assay [5] shares this target. Nature of the assay: small molecules binding Ca-loaded calmodulin-1 – biochemical, small-molecule microarray, Cy5-labelled CALM1, plus calcium, artefact control for SMM control-protein annotation, profiling panel (AID 1112).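 Note: score merges spot fluorescence with signal to noise from triplicate slides.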 Particulars: Cy5-CALM1 binding fluorescence, higher = more signal.
Assay [6] is described as follows: probe aWnt5a binding to arrayed compounds – biochemical, biotinylated probe, 635/667 nm fluorescence, primary screen (AID 1113).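 Note: score merges 667 nm fluorescence intensity with signal-to-noise per printed feature.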 As to conditions: small-molecule microarray, higher = more signal.
A short description of assay [7]: probe aShh binding to arrayed compounds – biochemical, biotinylated probe, 635/667 nm fluorescence, primary screen (AID 1114).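 Note: probe is biotin-labelled aShh protein from a stem cell growth factor screen; measures binding of labelled protein to compounds printed on the slide; score merges feature fluorescence at 667 nm with signal-to-noise.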 Particulars: small-molecule microarray, higher = more signal.
Assay [8] is described as follows: probe aNog binding to arrayed compounds – biochemical, biotinylated probe, 635/667 nm fluorescence, primary screen (AID 1115).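 Note: probe is biotinylated aNog protein used at 0.15 µg/mL for 1 h at 4 C; z-score combines 667 nm fluorescence of each spot with its signal to noise.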 Particulars: small-molecule microarray, higher = more signal.
For assay [9], the target named is Torsin-1A-interacting protein 1 (Homo sapiens) (UniProt Q5JTV8). In words: compound microarray binding of lysate hLAP1 – cell lysate, small-molecule microarray, COS7 lysate, 635/667 nm fluorescence, primary screen (AID 1116). Particulars: 635 nm fluorescence, higher = more signal.
For assay [10], the target named is Alpha-bungarotoxin (Bungarus multicinctus) (UniProt P60615). In words: compounds binding labelled alpha-BTX control protein – biochemical, small-molecule microarray, Alexa647 label, 635/667 nm fluorescence, artefact control for SMM control protein annotation, profiling panel (AID 1117). As to conditions: alpha-BTX-A647 binding fluorescence, higher = more signal.
The target in the next assay is Albumin (Bos taurus) (UniProt P02769). Nature of the assay: compounds binding labelled BSA control protein – biochemical, small-molecule microarray, Alexa647 label, 635/667 nm fluorescence, artefact control for SMM control protein annotation, profiling panel (AID 1118).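 Note: score merges 667 nm emission intensity and signal-to-noise per printed compound spot.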 As to conditions: BSA-A647 binding, fluorescence 635 nm, higher = more signal.
A short description of assay [11]: probe aXIP binding to arrayed compounds – biochemical, NeuroSMM set, 635/667 nm fluorescence, primary screen (AID 1119).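 Note: probe is the protein aXip251-270 applied at 1 µg/mL to compound-printed slides; binding of probe to printed compounds measured as 667 nm fluorescence plus signal to noise.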 Particulars: small-molecule microarray, higher = more signal, called active from +8 up or from −8 down.
The nature of assay [12]: probe aNOTCH3 binding on compound microarray – biochemical, small-molecule microarray, 635/667 nm fluorescence, primary screen (AID 1120).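 Note: probe is a biotin-tagged antibody raised against NOTCH3 rather than NOTCH3 protein; score merges spot fluorescence near 667 nm with spot signal to noise.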 As to conditions: higher = more signal.
Assay [13] in a line: probe aNOTCH2 binding on compound microarray – biochemical, small-molecule microarray, 635/667 nm fluorescence, primary screen (AID 1121).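 Note: score merges feature fluorescence read at 667 nm with its signal to noise.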 As to conditions: higher = more signal.
Assay [14] concerns the target Carbonic anhydrase 2 (Homo sapiens) (UniProt P00918). Nature of the assay: compounds binding carbonic anhydrase 2 – biochemical, small-molecule microarray, Alexa647-labelled CAII, profiling panel (AID 1122). As to conditions: CAII-A647 binding fluorescence, higher = more signal.
Assay [15] can be described thus: COS7 lysate on small-molecule microarray, probe aHis, 635 nm (AID 1123).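 Note: z-score combines 667nm fluorescence intensity with signal-to-noise per printed compound spot.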 Particulars: COS7 cell lysate, fluorescence, higher = more signal.
A short description of assay [16]: probe aLAP1 signal on lysate-treated microarray – cell lysate, small-molecule microarray, COS7 lysate, primary screen (AID 1124).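 Note: lysate comes from COS7 cells expressing LAP1 and is applied at 0.3 µg/mL; score merges spot fluorescence near 667 nm with signal-to-noise over triplicate slides.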 As to conditions: probe aLAP1, fluorescence, higher = more signal.
The test system of a further assay is Sam68 (KHDRBS1). In words: compounds binding KHDRBS1 protein – biochemical, small-molecule microarray, 635 nm fluorescence, primary screen (AID 1125).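 Note: score merges 667 nm channel intensity with signal to noise over triplicate slides.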 As to conditions: higher = more signal.
The test system of assay [17] is Chordin-like protein 2 (CHRDL2). Nature of the assay: compounds binding chordin-like 2 – biochemical, small-molecule microarray, 635 nm fluorescence, primary screen (AID 1126).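 Note: printed compound slides probed with Chrdl2 protein at 4 µg/mL for 1 h at 4 C; score merges 667 nm emission intensity with signal to noise over three replicate slides.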 Particulars: fluorescence 635 nm, higher = more signal.
Assay [18] concerns the target Concanavalin-A (Canavalia ensiformis) (UniProt P02866). Nature of the assay: compounds binding concanavalin A lectin – biochemical, small-molecule microarray, Alexa647 label, 635 nm, artefact control for SMM control protein annotation, primary screen (AID 1127).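 Note: z combines 667 nm emission intensity with signal-to-noise across three replicate slides.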 As to conditions: ConA-A647 binding fluorescence, higher = more signal.

Calls of active or inactive are those of the source.

Chain of Left-right determination factor 2 (Homo sapiens) (O00292 whole entry, looked up): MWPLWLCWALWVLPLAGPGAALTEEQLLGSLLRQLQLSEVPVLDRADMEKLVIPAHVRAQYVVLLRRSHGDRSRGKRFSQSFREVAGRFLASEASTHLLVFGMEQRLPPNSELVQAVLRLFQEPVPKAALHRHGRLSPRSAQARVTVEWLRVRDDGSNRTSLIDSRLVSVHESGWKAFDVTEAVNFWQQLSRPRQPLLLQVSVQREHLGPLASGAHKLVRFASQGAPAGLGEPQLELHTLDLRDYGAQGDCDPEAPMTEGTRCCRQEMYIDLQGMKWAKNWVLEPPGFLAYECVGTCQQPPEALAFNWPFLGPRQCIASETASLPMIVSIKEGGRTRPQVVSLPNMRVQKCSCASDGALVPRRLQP
Chain of Alpha-bungarotoxin (Bungarus multicinctus) (P60615 whole entry, looked up): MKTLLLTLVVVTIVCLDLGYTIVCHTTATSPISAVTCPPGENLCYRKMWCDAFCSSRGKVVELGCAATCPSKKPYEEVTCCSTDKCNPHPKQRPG
Chain of Concanavalin-A (Canavalia ensiformis) (P02866 whole entry, looked up): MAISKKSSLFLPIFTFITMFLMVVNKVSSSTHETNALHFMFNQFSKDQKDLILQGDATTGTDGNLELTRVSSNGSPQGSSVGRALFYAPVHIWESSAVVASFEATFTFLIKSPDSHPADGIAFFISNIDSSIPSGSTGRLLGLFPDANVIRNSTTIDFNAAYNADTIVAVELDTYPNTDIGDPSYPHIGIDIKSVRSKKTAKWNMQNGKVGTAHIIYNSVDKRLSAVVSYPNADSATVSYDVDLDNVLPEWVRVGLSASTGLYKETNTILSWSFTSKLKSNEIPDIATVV
Chain of Torsin-1A-interacting protein 1 (Homo sapiens) (Q5JTV8 whole entry, looked up): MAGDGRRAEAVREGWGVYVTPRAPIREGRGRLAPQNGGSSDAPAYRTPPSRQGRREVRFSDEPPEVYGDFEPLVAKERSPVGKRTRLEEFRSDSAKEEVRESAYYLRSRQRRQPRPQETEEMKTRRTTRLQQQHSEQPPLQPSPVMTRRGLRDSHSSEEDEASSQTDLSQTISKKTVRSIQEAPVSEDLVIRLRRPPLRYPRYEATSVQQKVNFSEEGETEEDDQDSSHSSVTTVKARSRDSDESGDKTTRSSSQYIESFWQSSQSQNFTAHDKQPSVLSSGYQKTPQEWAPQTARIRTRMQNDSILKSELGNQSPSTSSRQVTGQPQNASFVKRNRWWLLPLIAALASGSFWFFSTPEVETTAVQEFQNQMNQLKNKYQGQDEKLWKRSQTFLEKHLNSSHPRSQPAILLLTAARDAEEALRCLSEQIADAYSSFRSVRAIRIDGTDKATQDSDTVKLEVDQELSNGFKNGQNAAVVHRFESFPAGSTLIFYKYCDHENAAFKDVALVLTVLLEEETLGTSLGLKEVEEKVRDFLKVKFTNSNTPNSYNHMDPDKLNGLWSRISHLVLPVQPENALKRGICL
Chain of Albumin (Bos taurus) (P02769 whole entry, looked up): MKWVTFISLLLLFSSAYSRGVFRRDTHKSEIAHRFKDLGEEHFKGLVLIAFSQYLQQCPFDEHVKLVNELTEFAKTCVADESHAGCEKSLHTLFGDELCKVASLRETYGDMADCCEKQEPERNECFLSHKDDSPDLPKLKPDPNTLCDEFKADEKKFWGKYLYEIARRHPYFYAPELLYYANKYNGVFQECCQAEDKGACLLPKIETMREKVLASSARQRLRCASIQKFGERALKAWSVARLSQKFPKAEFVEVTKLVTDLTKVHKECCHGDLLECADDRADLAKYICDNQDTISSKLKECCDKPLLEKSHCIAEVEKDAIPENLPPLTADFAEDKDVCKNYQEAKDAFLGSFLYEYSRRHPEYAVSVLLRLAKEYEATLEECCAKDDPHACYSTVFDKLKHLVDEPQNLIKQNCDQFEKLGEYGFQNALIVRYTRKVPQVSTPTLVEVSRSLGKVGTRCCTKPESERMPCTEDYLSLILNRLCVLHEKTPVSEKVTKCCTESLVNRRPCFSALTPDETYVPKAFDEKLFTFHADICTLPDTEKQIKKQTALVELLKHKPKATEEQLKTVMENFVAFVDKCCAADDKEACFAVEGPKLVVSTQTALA

For `COC(=O)[C@@]1(Cc2ccc(OC)cc2)[C@H]2c3cc(C(=O)N(C)C)n(Cc4cc(F)c(F)c(F)c4)c3C[C@H]2CN1C(=O)c1ccccc1`, the composite z-score in assay [1] was determined as 1.43; in assay [3], 0.159; in assay [4], 2.29; in assay [5], 1.17; in assay [6] it was 0.225; in assay [7] it was 0.75. For the same molecule, the composite z-score in assay [8] is 1.73; in assay [9], 1.19; in assay [10], 1.86; with Albumin (Bos taurus), 0.895; in assay [12], 0.578; in assay [13], 0.212. The composite z-score in [14] was 0.767; in assay [15] it was 2.73; in assay [16] it was 0.331; in the assay on Sam68 (KHDRBS1) it was 1.11; in assay [17], -0.0554; in assay [18] it was 1.13. In [2], this molecule registered a z-score of -2.04. For the same molecule, the composite Z-score in assay [11] is -0.37 (inactive).

For the molecule `COCCCNC(=O)[C@@]1(Cc2ccccc2)COC(c2ccc(OCCCO)cc2)=N1`, the composite z-score in [1] is 0.952; in [3], -1.08; in assay [4], 0.525; in assay [5], 0.361; in assay [6] it was 0.199; in [7], 0.289. Besides, the composite z-score in [8] is -0.573; in assay [9], 1.03; in [10], 0.943; with Albumin (Bos taurus) it was 0.838; in assay [12], 0.0813; in assay [13], -0.0307. Also, the composite z-score in assay [14] was 0.739; in [15], 3.02; in assay [16] it was 0.77; with Sam68 (KHDRBS1) it was 1.31; in assay [17] it was -0.554; in assay [18] it was 0.825. The molecule also gave a z-score in assay [2] of -0.409. The composite Z-score in [11] was 0.6 (inactive).

`C[N+](C)(C)CCCC[C@@H]1NC(=O)[C@H]2C[C@@H](C(=O)NCCCCCCN)[C@@H](c3cccc(OCCO)c3)N2C1=O`: the composite z-score stood at 1.4 in assay [1]; 1.39 in assay [3]; 1.11 in assay [4]; 1.13 in [5]; 0.469 in assay [6]; 0.705 in assay [7]. For the same molecule, the composite z-score was determined as 2.31 in [8]; 1.21 in [9]; 0.995 in assay [10]; 0.149 with Albumin (Bos taurus); 0.536 in [12]; 0.198 in assay [13]. Moreover, the composite z-score worked out at 0.752 in [14]; 2.07 in assay [15]; 1.04 in assay [16]; 1.3 in the assay on Sam68 (KHDRBS1); 0.886 in [17]; 0.936 in [18]. The same molecule came in with a z-score in assay [2] of 0.347. In addition, the composite Z-score in assay [11] was 0.514 (inactive).

Consider `COCC(=C=CC[C@@H](O)c1ccccc1OCCO)C[C@@H](O)c1ccccn1`, for which the composite z-score in assay [1] was 0.968; in [3], 0.289; in assay [4] it was -0.153; in [5], -0.514; in [6] it was -0.124; in assay [7] it was -0.0119. Moreover, the composite z-score in [8] was 0.099; in assay [9], -0.246; in assay [10], 0.34; with Albumin (Bos taurus), -0.203; in assay [12], -0.0043; in assay [13], -0.117. The composite z-score in assay [14] was 0.777; in [15] it was 1.28; in assay [16] it was 0.583; in the assay with Sam68 (KHDRBS1), 0.86; in [17], -0.0696; in assay [18], 0.742. The same molecule displayed a z-score in assay [2] of -0.979. Also, in [11], the composite Z-score is -0.422 (inactive).

Regarding `C[C@@]1([C@@H](NC(=O)c2cccs2)c2ccc(-c3ccccc3)cc2)C[C@H]1C1CCCCC1`, the composite z-score was -0.309 in assay [1]; -0.919 in assay [3]; 0.645 in [4]; 0.111 in [5]; -0.302 in [6]; -0.478 in assay [7]. Moreover, the composite z-score in assay [8] was 0.356; in [9] it was 0.0643; in assay [10], -0.344; with Albumin (Bos taurus) it was 0.0881; in assay [12], -0.0027; in [13] it was -0.343. The composite z-score in [14] is 0.786; in assay [15], 3.02; in [16], -0.165; in the assay on Sam68 (KHDRBS1), -0.307; in assay [17], -0.237; in assay [18] it was -0.419. The molecule also returned a z-score in assay [2] of -1.47. Moreover, the composite Z-score in assay [11] is 0.0169 (inactive).
